CHRM1 antagonist: antagonists of human M1 muscarinic receptor | CHO-K1 hM1, Fluo-8 calcium fluorescence, ACh EC80 antagonist | P11229 | inhibition, % at 3 µM | AID 588852 | actives 1.3% (n = 360,000);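 active means percent inhibition above its own plate's cutoff, namely the mean of that plate's compound wells plus 3 SD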;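 further: peak over basal fluorescence ratio during 140 s after agonist addition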
Target sequence (P11229 whole entry, looked up): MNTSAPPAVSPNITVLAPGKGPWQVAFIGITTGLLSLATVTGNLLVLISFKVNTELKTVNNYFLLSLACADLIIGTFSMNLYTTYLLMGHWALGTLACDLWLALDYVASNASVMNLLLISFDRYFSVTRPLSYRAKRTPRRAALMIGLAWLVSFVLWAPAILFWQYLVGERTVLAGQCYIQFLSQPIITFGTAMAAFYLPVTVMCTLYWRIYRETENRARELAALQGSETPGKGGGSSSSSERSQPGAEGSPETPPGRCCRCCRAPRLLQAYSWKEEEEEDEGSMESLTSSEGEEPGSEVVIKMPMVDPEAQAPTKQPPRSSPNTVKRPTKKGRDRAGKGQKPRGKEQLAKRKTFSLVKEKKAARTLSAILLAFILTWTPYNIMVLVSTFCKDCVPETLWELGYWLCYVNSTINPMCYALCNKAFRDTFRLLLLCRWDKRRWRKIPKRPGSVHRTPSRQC
M1 PAM: potentiates human M1 receptor response to acetylcholine; P11229; CHO-K1 hM1, Fluo-8 calcium fluorescence, ACh EC20; 0% = ACh EC20, 100% = maximal ACh; activation, % at 3 µM; actives 0.088% (n = 360,000); AID 588819; in the data active means activation above about 19%, passing the limit was not always enough
CHO-K1 Ca PAM: M1 PAM counterscreen hit in parental CHO-K1 cells. actives 0.02% (n = 360,000). activation, % at 3 µM. AID 602247. ATP EC20, Fluo-8 calcium fluorescence; 0% at ATP EC20, 100% at ATP max;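 active means activation above the run cutoff, the mean activation of all test compounds plus 3 SD, cut at about 40% in these data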;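 further: peak over basal fluorescence ratio in a 140 s read after ATP addition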
M1 ag: agonists of human M1 muscarinic receptor. P11229. activation, % at 3 µM. CHO-K1 hM1, Fluo-8 calcium fluorescence, agonist mode; 0% DMSO, 100% acetylcholine EC100. actives 0.33% (n = 360,000). AID 588814;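 active means activation above the run's mean compound activation plus 3 SD, cut at about 16% in these data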;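 further: peak over basal fluorescence ratio within a 140 s kinetic read after compound addition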
CHO-K1 Ca antag: nonselective inhibitor or artifact in parental CHO-K1 cells | ATP-induced calcium, Fluo-8 fluorescence | inhibition, % at 3 µM | actives 0.6% (n = 360,000);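 active means inhibition above a per-plate cutoff, the plate's mean sample inhibition plus 3 SD, cut at about 24% in these data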
M1 ag parental: counter-screen for M1 agonists: effect in parental CHO-K1 cells | Fluo-8 calcium fluorescence; scaled to maximal ATP response, vehicle zero | activation, % at 3 µM | actives 0.48% (n = 360,000) | AID 602248; in the data active means activation above about 15%;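 further: untransfected CHO-K1 host cells lacking M1 receptor as counterscreen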
Of the large screens only hits and unclear results are named; the others gave an inactive call. Rows were chosen to be rich in hits. Some 2.3% of all compounds tested hit in one or more screens of this group.

Cc1ccc(C(=S)N2CCN(Cc3ccccc3)CC2)s1	none
CCCC#Cc1cnc2c(c1)C(=O)N([C@H](C)CO)C[C@H](C)[C@@H](CN(C)C(=O)CCN1CCCCC1)O2	CHRM1 antagonist 45
NC(=O)Cn1nnc(-c2ccc(CN3CCCCC3)cc2)n1	none
C#Cc1ccc([C@@H]2C=C(C(=O)Nc3ccccc3)O[C@H](OCC)[C@H]2CCCO)cc1	none
COc1cc(S(=O)(=O)N2CCN(Cc3ccccc3)CC2)ccc1Br	CHO-K1 Ca antag 48
COc1ccc(NC(=O)Nc2cccc(C(F)(F)F)c2)cn1	CHO-K1 Ca antag 26.3
CN(C)CCCN=C(NO)c1ccc(Cl)cc1Cl	M1 ag 49.9
CCOc1ccc(CCNC(=O)COC(=O)c2cccc(S(=O)(=O)N(C)C)c2)cc1OCC	CHO-K1 Ca antag 44.4
CCCCOc1ncnc2c1[nH]c1ccc(F)cc12	CHO-K1 Ca antag 28, M1 ag parental 16
CCC(C(=O)OCC(=O)C1(O)CCC2C3CCC4=CC(=O)CCC4(C)C3C(O)CC21C)C(C)C (stereo unspecified)	CHRM1 antagonist 84
CCC(Cc1ccccc1)NC(=O)CCc1ccccc1 (stereo unspecified)	none
O=C(NCc1ccccn1)C(=O)NCC1OCCN1S(=O)(=O)c1ccc(F)cc1 (stereo unspecified)	none
CCNC(=O)C1(C)CCCN1C(=O)c1cc(OC)c(OC)c(OC)c1 (stereo unspecified)	none
C/C(=N\OC(=O)c1c(-c2ccccc2Cl)noc1C)c1nccs1	none
CC(OC(=O)Cn1cc(C(F)(F)F)ccc1=O)C(=O)N(C)c1ccccc1 (stereo unspecified)	none
CCOC(=O)CN1C(=O)NC(C)(c2ccc(OC(F)F)cc2)C1=O (stereo unspecified)	none
C=CCN(C(=O)CN1CCOCC1)c1nc(C)c(-c2ccccc2)s1	none
CCOC(=O)CSc1ccc(C(=O)NCCCN2CCOCC2)cc1[N+](=O)[O-]	CHRM1 antagonist 65
OCC1(Cc2ccccc2F)CCCN(CCc2ccccc2)C1 (stereo unspecified)	CHRM1 antagonist 31
c1ccc(Oc2cccc(CN3CCCCC3)c2)cc1	CHRM1 antagonist 46.5
CCOC(=O)C1CCCN(C2CC(=O)N(c3ccc(C)cc3)C2=O)C1 (stereo unspecified)	M1 ag 20
Cc1ccc(N(C)C(=O)CCNC(=O)Cn2cnc3ccccc3c2=O)cc1C	CHO-K1 Ca antag 35
CC(C)CN1CCN(CCCOC(=O)Nc2cccc3ccccc23)CC1C (stereo unspecified)	CHRM1 antagonist 32
Cc1ccc(C(=O)CSC2=C(C#N)C(c3ccco3)CC(=O)N2)c(C)c1 (stereo unspecified)	M1 ag 37, M1 ag parental 16
Cc1cc(Oc2ccccc2)nc(-c2ccccc2)n1	none
CCCCn1c(N)c(N(CC(C)C)C(=O)CC2CCCC2)c(=O)[nH]c1=O	none
CCOc1cc(C(=O)N2CCCC2)cc(OCC)c1OCC	CHO-K1 Ca antag 26.5
O=C(COC(=O)c1c2c(nc3ccccc13)CCCC2)Nc1ccc2c(c1)OCO2	CHRM1 antagonist 32
CCOc1ccc(C(C)=O)cc1CSC(=N)N	none
CCC1=NN(C(=O)c2ccc(Cl)cc2)C(O)(c2ccc(C)cc2)C1 (stereo unspecified)	none
N=c1ccn(Cc2cccc(F)c2)cc1	CHRM1 antagonist 42
Cc1cccc(OC2(c3ccccc3)OC(=O)c3ccccc32)c1C (stereo unspecified)	CHRM1 antagonist 36
COc1ccc(/C=N/n2nnnc2N)c(OC)c1	CHRM1 antagonist 38
O=C(O)/C=C/C(=O)Nc1ccc(C2(c3ccc(NC(=O)/C=C/C(=O)O)cc3)c3ccccc3-c3ccccc32)cc1	none
CC(CCN1C(N(C)C)=NC[C@@H]1C)c1ccccc1 (stereo partly specified)	CHRM1 antagonist 31
CCN(CC)CCNCC(O)(c1ccc(Cl)cc1)c1ccc(Cl)cc1	CHRM1 antagonist 51
Cc1ccc(-n2nc(C)c(C(=O)N3CCN(C(=O)c4ccco4)CC3)c2-n2cccc2)cc1	none
O=C1CC(=C(c2ccccc2)c2ccccc2)C(=O)N1CCCCN1CCN(c2cccc(Cl)c2)CC1	CHRM1 antagonist 39
Cc1ccc(NS(=O)(=O)c2ccc(-n3cccn3)cc2)cc1F	none
Cc1ccc(C(=O)Nc2cccc(C(F)(F)F)c2)cc1NC(=O)c1csc(-c2ccncc2)n1	none
CC(C)c1cc(N2CCC(=O)NC2=O)cc(C(=O)O)c1O	M1 ag parental 18
CCC1CCCCN1CCCNS(=O)(=O)c1ccc2c(c1)oc(=O)n2C (stereo unspecified)	none
N#Cc1c(-c2ccc(Cl)cc2)ccn2nc(C3CCCCC3)nc12	none
CC(C)N(C(=S)NCc1ccccc1)c1ccccc1	none
S=C(NCCc1ccccn1)Nc1ccccc1Cl	CHO-K1 Ca antag 27
COc1cccc(CNc2cnc3ccccc3c2)c1O	M1 ag parental 16
Cc1sc2nc(CN3CCOCC3)nc(NS(=O)(=O)c3cc(Cl)ccc3Cl)c2c1C	none
Cc1ccc(C)c(OCC(=O)N(Cc2ccccc2)c2c(N)n(Cc3ccccc3)c(=O)[nH]c2=O)c1	none
Cc1ccc(N(C(=O)C2CCCC2)C2C=CS(=O)(=O)C2)cc1 (stereo unspecified)	none
Cc1ccc(-n2nnnc2CNC(=O)c2ccc3c(c2)OCO3)cc1C	CHRM1 antagonist 63
Cn1nc(C(F)(F)F)c(/C=N/OC(=O)c2ccccc2Cl)c1SCc1ccccc1Cl	CHRM1 antagonist 33
CCOC(=O)C1CCCN(c2c(C(=O)c3ccccc3)cnc3ccccc23)C1 (stereo unspecified)	CHRM1 antagonist 30.0, M1 ag 38.4
CC1(C(=O)NS(=O)(=O)Cc2cccc(Cl)c2)CCN1C(=O)C/C=C/c1ccccc1 (stereo unspecified)	none
C=CCn1c(C(O)c2ccccc2)nc2ccccc21 (stereo unspecified)	none
C=CCn1c(N2CCCC2)nc2c1c(=O)[nH]c(=O)n2C	none
Nc1cccnc1Oc1ccc(F)cc1	none
CC1(C(=O)NCc2cccc3ccccc23)CCN1Cc1ccc2ccccc2c1 (stereo unspecified)	none
Cn1c(=S)[nH]c2sc3c(c2c1=O)CCC(C(C)(C)C)C3 (stereo unspecified)	none
O=C(Nc1ccc(Cl)cc1)c1ccc(CN2CCc3ccccc3C2)cc1	none

Bioassay records (PubChem BioAssay)
